Compound activity as filed in PubChem.
FBA Mtb inh: inhibits M. tuberculosis FBA enzyme. P9WQA3. purified M. tuberculosis FBA, fluorescence read-out. inhibition, % at 1 µM. 360,000 tested, 2.3% active. AID 588726; in the data active = inhibition above about 27%;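 note: 0% = vehicle and 100% = reference inhibitor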
GDH-TPI counter: GDH-TPI coupled enzyme inhibition counter-screen; AID 588335; GDH-TPI coupled enzyme counterscreen, NADH absorbance; 360,000 tested, 1.2% active; inhibition, % at 4.8 µM;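 note: 0% = DMSO wells and 100% = wells lacking the enzyme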
RecA intein inh: inhibitors of M. tuberculosis RecA intein splicing. inhibition, % (test concentration not listed). P9WHJ3. AID 2221. cell-free RecA intein splicing, fluorescence. 290,000 tested, 0.75% active; in the data active = inhibition above about 30%;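 note: 0% = vehicle wells and 100% = reference inhibitor control wells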
Target sequence (P9WHJ3 whole entry, looked up): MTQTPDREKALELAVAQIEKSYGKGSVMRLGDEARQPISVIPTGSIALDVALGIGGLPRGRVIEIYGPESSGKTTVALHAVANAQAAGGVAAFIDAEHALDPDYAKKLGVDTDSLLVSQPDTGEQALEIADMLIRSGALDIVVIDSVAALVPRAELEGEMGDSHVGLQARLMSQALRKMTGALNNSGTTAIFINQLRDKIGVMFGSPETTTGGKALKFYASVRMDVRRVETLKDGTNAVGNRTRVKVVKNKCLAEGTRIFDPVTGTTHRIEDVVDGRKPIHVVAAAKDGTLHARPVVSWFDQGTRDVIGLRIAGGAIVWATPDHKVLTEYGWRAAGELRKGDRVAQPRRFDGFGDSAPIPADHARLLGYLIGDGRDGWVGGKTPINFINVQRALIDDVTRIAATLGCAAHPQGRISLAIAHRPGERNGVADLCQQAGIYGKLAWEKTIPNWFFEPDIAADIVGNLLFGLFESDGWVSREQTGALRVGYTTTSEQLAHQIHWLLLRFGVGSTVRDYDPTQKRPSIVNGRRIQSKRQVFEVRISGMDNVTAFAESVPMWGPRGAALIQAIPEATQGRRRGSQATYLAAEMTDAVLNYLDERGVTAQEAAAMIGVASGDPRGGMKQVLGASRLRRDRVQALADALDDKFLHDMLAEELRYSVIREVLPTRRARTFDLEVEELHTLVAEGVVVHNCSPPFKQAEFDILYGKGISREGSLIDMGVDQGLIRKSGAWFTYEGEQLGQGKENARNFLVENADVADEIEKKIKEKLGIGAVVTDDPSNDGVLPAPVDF
CCHF vOTU inh-1: blocks the CCHF virus ovarian tumor domain protease; inhibition, % at 11.5 µM; AID 651958; CCHFV vOTU protease, Pep-AMC fluorescence; 370,000 tested, 0.55% active; note: 0% = vehicle wells with enzyme and 100% = no enzyme wells
CCHF vOTU inh-2: CCHFV vOTU protease inhibition, confirmation; shares compounds with CCHF vOTU inh-1; Recombinant CCHFV vOTU, Pep-AMC fluorescence; inhibition, % at 11.5 µM; 1,900 tested, 17% active
An asterisk follows results filed as active; nt = not tested or not shown. Sampled rows, rich in hits. Any-hit rate of the full collection: about 4.2%. Cut-off read from the data, not from the text of the source, unless noted: active = inhibition above about 30%; inactive = the rest.

SMILES	FBA Mtb inh	GDH-TPI counter	RecA intein inh	CCHF vOTU inh-1	CCHF vOTU inh-2
Cc1cc[n+](-c2[nH]c(=O)sc2/C=N/N=C(\[O-])c2ccncc2)cc1	-5.0	24.8	-2.7	30.6*	-17.9
CC1CC(C)CN(CCCNC(=O)c2ccc3c(c2)ncn3C2CCCC2)C1 (stereo not given)	0.0	-6.6	5.0	9.4	nt
C=CCN1C(=O)/C(=C/c2ccc(OC(C)=O)c(OCC)c2[N+](=O)[O-])SC1=S	-16.5	9.3	12.1	30.2*	82.0*
O=C1CC2C(CCC23OCCO3)c2ccc3ccccc3c21 (stereo not given)	3.4	11.5	nt	6.6	nt
O=c1oc2cc(O)ccc2c2ccccc12	8.5	27.6	1.4	3.2	nt
COc1ccc(Cl)cc1NC(=O)CN(C)C(=O)Cc1n[nH]c(=O)c2ccccc12	0.1	15.8	nt	-6.7	nt
Oc1ccc(Cl)cc1CNc1cccc2cccnc12	-1.9	19.9	13.4	101.7*	-3.6
O=C(CSc1nc(=O)n(CCCN2CCOCC2)c2c1CCC2)Nc1ccc(F)cc1F	0.6	6.7	1.0	32.3*	-17.5
CCOC(=O)c1sc2ncnc(Nc3cccc(C(=O)O)c3)c2c1C	-0.2	10.3	nt	-5.5	nt
O=C(c1cccs1)N1C[C@H](O)[C@@H](n2cc(C3CC3)nn2)C[C@@H]1c1ccccc1	1.6	6.6	nt	30.5*	-21.7
O=C(Nc1cc(C(F)(F)F)ccc1F)C1Cc2c(-c3ccccc3Oc3ccccc3)ccnc2O1 (stereo not given)	0.2	13.3	nt	36.1*	-1.7
COC(=O)[C@@]12C[C@@H](CC(=O)NCc3ccc(OC)c(OC)c3)C(=O)N(CCc3ccc(OC)c(OC)c3)C1=CCC(C)(C)C2	nt	nt	nt	30.5*	-11.3
Cc1cccc(-c2nnc(NC(=O)c3cccs3)s2)c1	-0.7	10.1	-2.3	2.5	nt
CC(=O)c1cccc(NC(=O)/C(=C/c2ccco2)NC(=O)c2ccco2)c1	-2.4	19.5	0.7	37.2*	-1.4
Cc1cc2c(C(C)C)c(O)c(O)c(C=O)c2c(O)c1-c1c(C)cc2c(C(C)C)c(O)c(O)c(C=O)c2c1O	-6.4	18.1	7.3	63.3*	31.0*
COc1ccc(NC(=O)[C@@H]2CCCN2C(=O)[C@@H]2Cc3ccccc3CN2C(=O)OC(C)(C)C)cc1	0.2	4.3	1.0	34.8*	-5.9
C[C@@H]1CN([C@@H](C)CO)C(=O)CCCn2nncc2CO[C@H]1CN(C)C(=O)Nc1ccccc1C(F)(F)F	1.2	3.3	nt	30.2*	-19.7
CCN(CC)CCN(C(=O)CCS(=O)(=O)c1ccccc1)c1nc2cc3c(cc2s1)OCO3	-3.3	9.0	-0.8	-10.5	nt
Oc1ccc(/C=N\Nc2cc(N3CCOCC3)nc(N3CCOCC3)n2)c(O)c1	-0.3	65.4*	-3.0	42.1*	1.6
Cc1ccc(NC(=O)CN(C)C(=O)/C=C/c2ccc3c(c2)OCO3)cc1	7.3	17.4	nt	19.5	nt
CCCCCCCCN1C(=O)[C@H](CC(=O)N2CCCCC2)C[C@@]2(C(=O)OC)CC(C)(C)CC=C12	nt	nt	nt	33.4*	12.9
CCCCCCCCN1C(=O)[C@H](CC(=O)NCc2ccc(OC)c(OC)c2)C[C@@]2(C(=O)OC)CC(C)(C)CC=C12	nt	nt	nt	37.4*	3.3
CN(C(=O)c1ccc(NC(=O)Cc2cccc(NC(=O)C3CCN(C(=O)C4CCCCC4)CC3)c2)cc1)C1CC1	1.7	0.9	nt	34.5*	-21.3
O=C(N/N=C/c1cc(Cl)cc([N+](=O)[O-])c1O)c1ccc2c(c1)OCO2	-4.7	17.1	nt	0.5	nt
Cc1ccccc1-n1c(/C=C/c2ccccn2)nc2ccccc2c1=O	1.3	13.2	-5.7	31.6*	0.3
SMILES	FBA Mtb inh	GDH-TPI counter	RecA intein inh	CCHF vOTU inh-1	CCHF vOTU inh-2
CCCCCCCCN1C(=O)[C@@H](CC(=O)NCc2ccc(C)o2)C[C@@]2(C(=O)OC)C1=C[C@H](C1CCCC1)O[C@@H]2C	nt	nt	nt	30.1*	2.6
CN1CCN(C2=C(Cl)C(=O)c3ccccc3C2=O)CC1	-3.8	13.2	nt	105.7*	98.7*
CC1CCCC(NC(=O)COC(=O)c2ccccc2[N+](=O)[O-])C1C (stereo not given)	2.6	3.7	0.9	-0.1	nt
Cc1nn(C)cc1C1C(C#N)=C(N)N(c2ccc(F)c([N+](=O)[O-])c2)C2=C1C(=O)CCC2 (stereo not given)	0.1	17.4	4.4	29.8*	-4.4
Cc1[nH]ncc1-c1nc2ccccc2[nH]1	-0.1	-3.0	-1.1	-0.6	nt
O=C(Nc1ccccc1)C1Cc2c(-c3ccccc3Oc3ccccc3)ccnc2O1 (stereo not given)	-1.6	0.0	nt	2.5	nt
CCn1c(Cc2cccs2)nnc1SCC(=O)Nc1ccc(Cl)cc1C	nt	nt	nt	-1.4	nt
O=C(O)c1[nH]c2ccccc2c1C(c1ccccc1)c1c(C(=O)O)[nH]c2ccccc12	1.7	11.1	5.8	18.4	nt
CC(C)(C)NC(=O)C(c1ccc(-c2ccccc2)cc1)n1c(=O)c(-c2ccco2)nc2ccccc21 (stereo not given)	nt	nt	nt	32.3*	-14.2
CC(C)(c1ccccc1)c1ccc(OCCn2cnc3ccccc3c2=O)cc1	0.0	0.4	3.7	31.3*	3.7
O=C(Nc1cccc(OC(F)(F)F)c1)C1Cc2c(-c3ccccc3Oc3ccccc3)ccnc2O1 (stereo not given)	-2.0	-2.6	nt	30.0*	-5.2
CC(Oc1ccc2c3c(c(=O)oc2c1)CCC3)C(=O)NCC1CCC(C(=O)O)CC1 (stereo not given)	21.1	13.9	0.7	-8.2	nt
O=C1Nc2ccccc2-n2nnnc2C1N1CCN(c2ccc(C(F)(F)F)cc2[N+](=O)[O-])CC1 (stereo not given)	nt	nt	nt	32.4*	-5.8
Nc1c(C(=O)N/N=C/c2ccc(Cl)cc2)cnn1-c1ccccc1	1.5	11.6	0.7	5.9	nt
COc1ccc(Nc2c(CCc3ccccc3)nc3nc(C)cc(C)n23)cc1	nt	nt	nt	16.5	nt
CCCCNC(=O)C1(C)CCCCN1Cc1ccc(OCc2ccccc2)cc1 (stereo not given)	-1.2	0.0	nt	14.3	nt
COC(=O)COc1ccc(S(=O)(=O)NC2CCCCCC2)cc1	2.9	12.4	1.5	54.6*	-17.3
O=C(COc1ccc2c3c(c(=O)oc2c1)CCC3)NCc1ccncc1	19.8	8.9	-0.9	-5.1	nt
COC1C(OC(=O)c2ccc(C)[nH]2)C(O)C(Oc2ccc3c(O)c(NC(=O)c4ccc(O)c(CC=C(C)C)c4)c(=O)oc3c2Cl)OC1(C)C (stereo not given)	5.6	9.8	nt	37.8*	16.1
CCC(NC(=O)OC(C)(C)C)C(=O)Oc1ccc2c3c(c(=O)oc2c1)CCC3 (stereo not given)	nt	5.7	-12.8	-317.7	nt
O=C(CSc1nccc2ccccc12)N1CCN(c2ccccn2)CC1	5.8	6.2	7.0	65.2*	-9.9
COC(=O)[C@]12C[C@H](CC(=O)NCc3cccc(C(F)(F)F)c3)C(=O)N(Cc3ccc(Cl)cc3Cl)C1=C[C@H](C1CCCC1)O[C@@H]2C	nt	nt	nt	31.6*	11.3
C[N+]1(C)CCC(=C2c3ccccc3CC(=O)c3sccc32)CC1	4.2	2.8	-10.3	32.5*	18.6
Cc1ccc(C=Nc2ccccc2C(N)=O)o1	7.6	6.9	-3.0	10.8	nt
O=C(NC(=S)Nc1ccccc1N1CCCC1)c1ccccc1Br	0.9	8.6	7.1	34.0*	29.6*
CCCCN(CC(O)COc1cccc(C)c1)CC(O)COc1cccc(C)c1 (stereo not given)	-0.8	2.2	2.7	30.8*	10.3
CCCCN(C)C(=O)c1cn(-c2cccc(OC)c2)c(=O)c2ccccc12	3.3	-0.9	1.5	8.8	nt
